RXFP1 agonist = activates the human relaxin receptor RXFP1; Q9HBX9; HEK293T-RXFP1 cAMP TR-FRET, 30 min; response scale: percent of porcine relaxin response, buffer zero; Potency, µM (highest dose often 57.5 µM), hits mostly activators; actives 0.3% (n = 370,000); AID 2676; note: nearly all actives have a fitted effect of over 60% in size
Target sequence (Q9HBX9 whole entry, looked up): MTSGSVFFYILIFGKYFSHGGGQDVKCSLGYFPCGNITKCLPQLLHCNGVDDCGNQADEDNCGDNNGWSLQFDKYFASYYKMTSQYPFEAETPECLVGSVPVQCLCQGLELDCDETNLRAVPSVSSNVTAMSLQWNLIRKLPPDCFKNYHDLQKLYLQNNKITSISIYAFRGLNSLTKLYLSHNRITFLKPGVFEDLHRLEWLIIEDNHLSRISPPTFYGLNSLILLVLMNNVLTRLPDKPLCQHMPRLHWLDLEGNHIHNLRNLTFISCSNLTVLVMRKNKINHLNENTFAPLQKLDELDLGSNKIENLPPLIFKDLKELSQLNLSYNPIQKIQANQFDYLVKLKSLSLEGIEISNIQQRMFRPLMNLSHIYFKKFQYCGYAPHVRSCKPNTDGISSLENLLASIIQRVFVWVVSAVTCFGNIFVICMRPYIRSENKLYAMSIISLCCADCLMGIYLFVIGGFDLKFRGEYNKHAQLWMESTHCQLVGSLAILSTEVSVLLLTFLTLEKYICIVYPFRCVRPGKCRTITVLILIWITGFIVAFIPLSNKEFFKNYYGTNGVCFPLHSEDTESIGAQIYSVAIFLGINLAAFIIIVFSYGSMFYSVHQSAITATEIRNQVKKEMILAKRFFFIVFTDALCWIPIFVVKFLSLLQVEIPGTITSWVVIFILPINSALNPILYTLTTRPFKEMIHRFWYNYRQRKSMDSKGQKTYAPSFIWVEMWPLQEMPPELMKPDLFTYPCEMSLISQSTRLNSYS
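HEK293 cells stably expressing RXFP1, treated 30 min at 37C with compounds plus PDE4 inhibitor Ro 20174; cAMP measured by HTRF TR-FRET. Normalized to buffer and 29 nM porcine relaxin; EC50 by Hill fit.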
CCT modulator = changes cytosolic chaperonin activity. activity change, % (no concentration beside the values), hits read low. actives 0.3% (n = 360,000). purified chaperonin ATPase assay, HTRF ADP detection, 30 min; in the data active = activity change below about -30%
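TRiC (40 or 20 nM final, by batch activity) in 30 mM Tris pH 7.4, 100 mM KCl, 5 mM MgCl2, 1 mM DTT was treated with compound at 76 uM single dose, then 10 uM ATP, 30 min at 37 °C. ADP was read by HTRF Transcreener.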
gsp antag = gsp mutant antagonism; gsp-mutant cells, cAMP HTRF, 30 min; Potency, µM (titrated, usually from 76.9 µM), usual class: inhibitors; actives 0.4% (n = 340,000); AID 624288; calls by dose curve; cell line not stated here;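 note: intracellular cAMP measured with PDE inhibitor Ro 20-1724 present during compound exposure; nearly all actives have a fitted effect of over 65% in size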
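Cells, 2000/well, grown 16–24 h in DMEM 10% FBS with 0.5 mg/ml G418, then compounds plus […] (300 uM addition stock), 30 min at 37C. cAMP read by HTRF (cAMP-d2 and anti-cAMP antibody-K in lysis buffer) after 30 min RT.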
MmCpn inh = inhibitors of Methanococcus maripaludis chaperonin TRiC (MmCpn); purified Mm-Cpn ATPase, ADP Transcreener TR-FRET; Potency, µM (highest dose often 76.9 µM), usual class: inhibitors; actives 0.031% (n = 330,000); AID 504842; note: nearly all actives have a fitted effect of over 80% in size
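Inhibition of chaperonin ATP hydrolysis is measured as reduced ADP production, detected by competitive TR-FRET in which signal falls with ADP. Final enzyme 25 nM and ATP 10 uM, reacted 30 min at 37°C.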
RXFP1 antagonist = antagonists of human relaxin receptor RXFP1; actives 0.59% (n = 350,000); AID 1259400; HEK293-RXFP1, relaxin-stimulated cAMP HTRF, 30 min; stronger effect = lower value; Q9HBX9; activity change, negative = inhibition, % at 57.5 µM;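 active = activity change of -60% or lower, but not beyond a set lower limit; inconclusive = change between -60% and -40%, or beyond the set limit; inactive = change above -40%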
gsp ag = gsp mutant agonism | actives 0.13% (n = 340,000) | AID 624287 | Potency, µM (highest dose often 76.9 µM), usual class: activators | gsp mutant cells, cAMP HTRF, 30 min; active = well fitted activation curve with a large enough effect; inconclusive = small, poorly fitted or top-dose-only effect, or another doubt; inactive = no such curve, though single readings can be large or run the other way; cell line not stated here;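 note: phosphodiesterase inhibitor Ro 20-1724 added with compounds to block cAMP breakdown; nearly all actives have a fitted effect of over 60% in size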
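Cells stably selected in G418 were plated at 2000/well, grown 16-24 hr, then given compounds in DMSO with the PDE inhibitor […] (300 uM solution added) for 30 min at 37C; cAMP was read by HTRF.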
Hits are given with their value; [ ] = another dose, or the depositor's remark. Rows were chosen to be rich in hits. Some 1.2% of all compounds tested hit in one or more screens of this group. Unless noted, calls come from the whole dose curve; as a rule, active = well fitted curve in the direction sought with a large enough effect; inconclusive = small, poorly fitted or top-dose-only effect, or another doubt; inactive = no such curve, though single readings can be large; an effect the other way counts as inactive or inconclusive.

How did CC12CC3CC(C)(C1)CC(C(=O)N1CCCC1)(C3)C2 do in these assays?
RXFP1 agonist: inactive; CCT modulator: inactive; gsp antag: inactive; MmCpn inh: inactive; RXFP1 antagonist: -88; gsp ag: inactive

Results for Cc1cc(C(F)(F)F)nn1CC(=O)Nc1cccnc1 ?
RXFP1 agonist: inactive; CCT modulator: -41; gsp antag: inactive; MmCpn inh: inactive; RXFP1 antagonist: inactive; gsp ag: inactive

How did COc1ccc(CC(=O)N2CCN(c3ccccn3)CC2)cc1OC do in these assays?
RXFP1 agonist: inactive; CCT modulator: inactive; gsp antag: inactive; MmCpn inh: inactive; RXFP1 antagonist: inactive; gsp ag: inactive

What do the screens show for `COc1ccc([C@H]2CC(=O)C=C(c3ccc(CNC(=O)OC(C)(C)C)cc3)C2)cc1`?
RXFP1 agonist: inactive; CCT modulator: inactive; gsp antag: 35.5µM; MmCpn inh: inactive; gsp ag: inactive

How did CC(=O)N1c2nc(C(C)C)nn2C2(CCCCC2)[C@@H]2CCCC[C@@H]21 do in these assays?
RXFP1 agonist: inactive; RXFP1 antagonist: inactive

Results for CCOC(=O)c1sc(=NC(=O)c2ccc(S(=O)(=O)N(C)c3ccccc3)cc2)n(C)c1C ?
RXFP1 agonist: 3.98µM; CCT modulator: inactive; gsp antag: inactive; MmCpn inh: inactive; RXFP1 antagonist: inactive; gsp ag: inactive

Results for COCC(=O)Nc1ncc(S(=O)(=O)c2ccc([N+](=O)[O-])cc2)s1 ?
RXFP1 agonist: inactive; CCT modulator: inactive; gsp antag: inactive; MmCpn inh: inactive; RXFP1 antagonist: inactive; gsp ag: inactive[15.4 µM]

What do the screens show for `O=C(O)[C@H](O)c1ccccc1`?
RXFP1 antagonist: inactive

What do the screens show for `CC(NC(=O)Cc1ccc(-c2ccccc2)cc1)c1ccccc1` (stereo not given)?
RXFP1 agonist: inactive; CCT modulator: -43; gsp antag: inactive; MmCpn inh: inactive; RXFP1 antagonist: inactive; gsp ag: inconclusive

How did Cc1ccc(Cl)cc1-n1ncc2c(NCCC3=CCCCC3)ncnc21 do in these assays?
RXFP1 agonist: inactive; RXFP1 antagonist: inactive

Results for CCOC(=O)c1ccccc1NC(=O)c1cccnc1 ?
RXFP1 agonist: inactive; CCT modulator: inactive; gsp antag: inactive; MmCpn inh: inactive; RXFP1 antagonist: inactive; gsp ag: inactive

How did COc1ccc(-c2cc(C(F)(F)F)nc(SCCC(=O)Nc3ccc(F)cc3F)n2)cc1 do in these assays?
RXFP1 agonist: inactive

What do the screens show for `Cc1cccc(Nc2ncc(NC(=O)c3cccc(F)c3)c(Nc3cccc(C)c3)n2)c1`?
RXFP1 agonist: inactive; RXFP1 antagonist: inactive

How did COc1ccc(Cl)cc1NC(=O)CCS(=O)(=O)c1cccc2nonc12 do in these assays?
RXFP1 agonist: inactive

How did Cc1cccc(N2CCN(C(=O)c3cccn3-c3nnc(N4CCCCC4)s3)CC2)c1C do in these assays?
RXFP1 agonist: inactive; RXFP1 antagonist: -68

Results for Oc1ccc(N2CCN(c3ncnc4sc(-c5ccccc5)cc34)CC2)cc1 ?
RXFP1 agonist: inactive; CCT modulator: inactive; gsp antag: inactive; MmCpn inh: inactive; RXFP1 antagonist: inactive; gsp ag: inactive[15.4 µM]

What do the screens show for `O=C1c2ccccc2C(=O)N1c1cccnc1`?
RXFP1 agonist: inactive; CCT modulator: -44; gsp antag: inactive; RXFP1 antagonist: inactive; gsp ag: inconclusive

Results for CC(CC1c2ccccc2CCc2ccccc21)CN(C)C (stereo not given) ?
RXFP1 antagonist: inactive

Results for CC1Sc2ccc(S(=O)(=O)N3CCC(C(=O)N(C)Cc4ccco4)CC3)cc2NC1=O (stereo not given) ?
RXFP1 agonist: inactive; CCT modulator: inactive; gsp antag: inactive; MmCpn inh: inactive; RXFP1 antagonist: inactive; gsp ag: inactive

How did Cc1ccc(-n2c3nc(=O)[nH]c(=O)c-3cc3c(C)nn(-c4ccccc4)c32)c(C)c1 do in these assays?
RXFP1 agonist: inactive; CCT modulator: inactive; gsp antag: 50µM; MmCpn inh: inconclusive; RXFP1 antagonist: inactive; gsp ag: inactive[15.4 µM]

How did CCC(Sc1nncn2c1cc1occc12)C(=O)Nc1ccc(C)c(Cl)c1 (stereo not given) do in these assays?
RXFP1 agonist: inactive; RXFP1 antagonist: inconclusive

How did CC(C)Cn1c(=O)c2sccc2n2c(CCCC(=O)NC3CCCCC3)nnc12 do in these assays?
RXFP1 agonist: inconclusive; RXFP1 antagonist: inactive

What do the screens show for `Cc1ccccc1C(=O)Nc1nc2c(s1)CC(C(C)(C)C)CC2` (stereo not given)?
RXFP1 agonist: inactive; RXFP1 antagonist: inactive

What do the screens show for `O=C(N/N=C/c1cnc(N2CCCCC2)s1)c1ccc(C(F)(F)F)cc1`?
RXFP1 agonist: inactive; CCT modulator: inactive; gsp antag: inactive; MmCpn inh: inactive; RXFP1 antagonist: inactive; gsp ag: inactive

Results for CCn1c(N2CCN(S(=O)(=O)c3ccc(Cl)cc3)CC2)nc2ccccc21 ?
RXFP1 agonist: inactive; CCT modulator: inactive; gsp antag: 31.6µM; MmCpn inh: inactive; RXFP1 antagonist: inactive; gsp ag: inactive[15.4 µM]

How did Cc1ccc(-c2nnc3ccc(SCC(=O)NCc4ccco4)nn23)cc1 do in these assays?
RXFP1 agonist: inactive; CCT modulator: inactive; gsp antag: inactive; MmCpn inh: inactive; RXFP1 antagonist: inactive; gsp ag: inactive

What do the screens show for `CCn1nc([N+](=O)[O-])c(C(C#N)c2nc3cc(C(F)(F)F)ccc3s2)c(Cl)c1=O` (stereo not given)?
RXFP1 agonist: inactive; CCT modulator: inactive; gsp antag: 28µM; MmCpn inh: inactive; RXFP1 antagonist: inconclusive; gsp ag: inactive

Results for Cc1nn2c(=O)cc(COC(=O)C(c3ccccc3)c3ccccc3)nc2s1 ?
RXFP1 agonist: inactive

Results for COc1cccc(/C=c2\s/c(=C\C(=O)C(C)(C)C)[nH]c2=O)c1 ?
RXFP1 agonist: inactive; CCT modulator: inactive; gsp antag: inactive; MmCpn inh: inactive; RXFP1 antagonist: -91; gsp ag: inactive[15.4 µM]

Results for Cc1ccccc1OCC(=O)NNC(=O)C1CCN(c2ncnc3sc(C)c(C)c23)CC1 ?
RXFP1 agonist: inactive; CCT modulator: inactive; gsp antag: 35µM; MmCpn inh: inactive; RXFP1 antagonist: -68; gsp ag: inactive

Results for O=C(CCN1CCc2ccccc2CC1)c1ccc2c(c1)OCCO2 ?
RXFP1 agonist: inactive; CCT modulator: inactive; gsp antag: inactive; MmCpn inh: inactive; RXFP1 antagonist: -65; gsp ag: inactive

Compound activity deposited in PubChem by National Center for Advancing Translational Sciences (NCATS).
